Sampled rows, rich in hits. Any-hit rate of the full collection: about 0.59%.
mIDH1 inhibitor: inhibitors of human mutant IDH1 R132H; O75874; IDH1-R132H enzyme, NADPH consumption, diaphorase/resazurin fluorescence; Potency, µM (titrated, usually from 76.6 µM), actives largely listed as inhibitors; 390,000 compounds, 0.093% hits; AID 602179; also: nearly all actives have a fitted effect of over 65% in size
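IDH1-R132H (0.5 ug/mL) preincubated 30 min with compound, then NADPH (0.016 mM) and alpha-KG (2 mM) added; 80 min at RT, pH 7.5. Remaining NADPH coupled via diaphorase/resazurin to fluorescence (540/590 nm); concentration-response curves normalized to no-enzyme control.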
Vif-A3F inh: Vif-A3F binding inhibition | HeLa A3F-eYFP + Vif (tagged APOBEC3F with the HIV-1 protein that degrades it), YFP fluorescence increase | Potency, µM (doses to about 46.1 µM) | 390,000 compounds, 0.2% hits; also: nearly all actives have a fitted effect of over 65% in size
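HeLa cells stably expressing A3F-eYFP plus Vif, plated and incubated overnight at 37 deg C, then exposed to compounds overnight at 37 deg C. Blocked degradation read as raised yellow fluorescence (Ex 488/Em 500-530).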
LDHA block: inhibitors of human lactate dehydrogenase A; P00338; purified LDHA, NADH/diaphorase-resazurin fluorescence; stronger effect = lower value; activity change, % (values are at about 110 or 230 µM); 480,000 compounds, 0.15% hits; in the data active = activity change below about -30%; inconclusive = mostly about -25% to -30%
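Human LDH5 (2 nM) was incubated with 0.06 mM NADH and 0.2 mM pyruvate for 5 min at room temperature in Tris pH 7.4. Remaining NADH was coupled through diaphorase/resazurin, and resorufin fluorescence was read at 0 and 20 min.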
Vif-APOBEC3G blk: blocks the Vif interaction with human APOBEC3G. Q9HC16. 410,000 compounds, 0.076% hits. Potency, µM (highest dose often 46.1 µM), usual class: inhibitors. HeLa A3G-eYFP + Vif (tagged APOBEC3G with the HIV-1 protein that degrades it), YFP fluorescence, overnight; also: nearly all actives have a fitted effect of over 60% in size
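HeLa cells stably expressing Vif and C-terminally eYFP-tagged A3G, seeded overnight at 37 deg C, then exposed to compound by pintool overnight at 37 deg C. Rise in yellow fluorescence (Ex 488/Em 500-530, Acumen) marks blocked Vif-driven A3G degradation.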
PINK1 modulator: PINK1 expression modulation. 410,000 compounds, 0.2% hits. PINK1 immunofluorescence, high-content cytometry, 24 h. AID 624263. Potency, µM (titrated, usually from 76.6 µM), actives largely listed as activators; active = well fitted activation curve with a large enough effect; inconclusive = small, poorly fitted or top-dose-only effect; cell line not stated here; also: nearly all actives have a fitted effect of over 65% in size
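PINK1 protein, normally rapidly degraded, was detected by immunofluorescence after 24 hour compound treatment of a stable cell line. Titration data (5 concentrations) came from laser-scanning cytometry, with CCCP-treated wells as controls.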
PTHR1 agonist: activates the human parathyroid hormone receptor PTHR1; Q03431; HEK293 GP2 PTHR1 cells, GloSensor cAMP luminescence, 1 h; Potency, µM (series often up to 115 µM), most hits filed as activators; 410,000 compounds, 0.075% hits; AID 743266; also: nearly all actives have a fitted effect of over 55% in size
Target sequence (Q03431 whole entry, looked up): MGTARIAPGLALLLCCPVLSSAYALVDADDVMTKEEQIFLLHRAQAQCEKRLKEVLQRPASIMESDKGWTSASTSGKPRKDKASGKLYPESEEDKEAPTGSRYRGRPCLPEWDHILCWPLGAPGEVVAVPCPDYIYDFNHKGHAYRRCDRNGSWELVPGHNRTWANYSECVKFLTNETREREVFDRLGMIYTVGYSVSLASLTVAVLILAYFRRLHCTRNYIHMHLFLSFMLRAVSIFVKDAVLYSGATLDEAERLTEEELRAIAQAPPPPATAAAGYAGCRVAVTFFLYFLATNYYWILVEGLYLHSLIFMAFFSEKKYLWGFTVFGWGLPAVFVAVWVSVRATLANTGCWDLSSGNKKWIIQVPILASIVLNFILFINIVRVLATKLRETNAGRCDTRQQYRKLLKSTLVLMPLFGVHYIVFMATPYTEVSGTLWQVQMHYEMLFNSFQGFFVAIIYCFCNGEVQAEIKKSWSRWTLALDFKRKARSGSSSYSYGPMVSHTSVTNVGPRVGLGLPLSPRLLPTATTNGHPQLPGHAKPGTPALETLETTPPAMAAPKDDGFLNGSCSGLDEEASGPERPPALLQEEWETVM
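HEK-293-derived GP2 cells expressing PTHR1 and a GloSensor cAMP reporter, 3,000/well, plated overnight, given luciferin plus IBMX (each 0.5 mM as added) for 1 h at 37 °C, then compound for 1 h at 37 °C. Luminescence was read after 15 min at room temperature.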
Numbers stand for hits; n = inactive; u = inconclusive; x = no result given. Unless noted, calls follow the shape of the dose curve; as a rule, active = well fitted curve in the direction sought with a large enough effect; inconclusive = small, poorly fitted or top-dose-only effect, or another doubt; inactive = no such curve, though single readings can be large; an effect the other way counts as inactive or inconclusive.

SMILES	mIDH1 inhibitor	Vif-A3F inh	LDHA block	Vif-APOBEC3G blk	PINK1 modulator	PTHR1 agonist
Cc1nc2ccccc2c(C)c1CC(=O)NCC1CC1	x	x	n	x	x	x
C=CCc1c(C)nc(-c2ccccc2)nc1Nc1ccccc1O	n	22µM	n	u	u	n
Cc1ccc2[nH]c(C)c(/C=C/c3cc[n+](C)cc3)c2c1	n	n	n	1.3µM	14µM	n
Cc1nc2cc(NC(=O)C(C)Oc3ccc(Br)cc3)ccc2o1 (stereo not drawn)	x	x	n	x	x	x
Cc1ccc(S(=O)(=O)NC(C)(C)CN2CCC(Cc3ccccc3)CC2)cc1	n	n	n	n	39.8µM	n
Cc1cccc(C(=O)NNC(=O)c2ccc3ccccc3c2)c1	n	n	-38	n	n	n
O=C(Nc1cccc([N+](=O)[O-])c1)c1ccncc1	n	n	n	n	n	n
COCCCn1c(SCC(=O)OC2CCCCC2)nnc1-c1cccs1	n	n	n	n	n	0.28µM
O=C1CCCC2=C1C(c1cccc(OCc3ccc(Cl)cc3)c1)C1=C(CCCC1=O)O2	x	x	n	x	x	x
CC(=O)OCCn1c(C)[n+](CCOC(C)=O)c2cc(Cl)c(Cl)cc21	n	n	n	n	n	n
CN(C)c1ccc(/C=C/c2ccnc3ccccc23)cc1[N+](=O)[O-]	x	x	x	n	x	x
Cc1ccc(S(=O)(=O)Nc2ccc(S(=O)(=O)Nc3cc(C)nc(C)n3)cc2)cc1	n	n	n	n	n	n
Oc1[nH]c2ccccc2c1N=Nc1ccccc1	n	25µM	n	u	n	n
CN1CCN(CC(=O)NN(Cc2ccccc2)c2ccccc2)CC1	n	n	-44	n	n	n
CCC(CC)C(CNC(=O)c1n[nH]c(=O)c2ccccc12)N1CCOCC1 (stereo not drawn)	x	x	n	x	x	x
Cn1c(=O)c2c(ncn2CC(=O)NC2CCCCC2)n(C)c1=O	n	n	n	n	n	u
Cc1ccc(S(=O)(=O)N2CCOCC2)cc1NC(=O)CNCc1cccnc1	n	n	-40	n	n	n
CC(=O)NCCNC(=O)CN(CC1CCOC1)C1CC1 (stereo not drawn)	x	x	n	x	x	x
CCn1c(N2CCN(CCCc3ccccc3)CC2)nc2c1c(=O)[nH]c(=O)n2C	x	x	n	x	x	x
O=S(=O)(N1CC=C(c2c[nH]c3cc(F)ccc23)CC1)N1CCCCCC1	x	x	n	x	x	x
C[N+](C)(C)CCC(=O)N1C/C(=C/c2ccccc2)C(=O)/C(=C\c2ccccc2)C1	n	u	n	7.9µM	n	n
Nc1cc(Nc2ccccc2)c2nonc2c1[N+](=O)[O-]	n	u	n	u	45µM	n
CN(C)c1ccc(C=c2c3ccccc3n3c2c2ccccc2[n+]3C)cc1	46.5µM	n	n	n	u	n
CC(C)N(c1ccccc1)c1ccc(NC(=O)Cn2nc(C(=O)O)c3ccccc3c2=O)cc1	x	x	n	x	x	x
CN(C)C(=O)c1cc(=O)c2cc(Cl)ccc2o1	x	x	n	x	x	x
SMILES	mIDH1 inhibitor	Vif-A3F inh	LDHA block	Vif-APOBEC3G blk	PINK1 modulator	PTHR1 agonist
Cc1ccccc1NC(=O)/C=C/c1ccc([N+](=O)[O-])s1	n	10µM	n	6.3µM	n	n
CCc1c(C)nc2ncnn2c1N1CCC(C(=O)Nc2ccccc2)CC1	n	n	n	n	12.6µM	n
COc1ccc2nc(SCC(C)=O)c(C#N)cc2c1	n	3.55µM	n	u	n	n
Cc1nnc(SCC(=O)Nc2ccc(OC(F)F)c(Cl)c2)n(N)c1=O	n	n	-36	n	n	n
CC1C(c2ccccc2)N(C)C(c2ccccc2)C(C)C1(O)C#Cc1ccccc1 (stereo not drawn)	n	u	n	n	32µM	n
CN(C)S(=O)(=O)c1cccc(C(=O)/C=C/c2cc(-c3cccs3)cs2)c1	x	x	n	x	x	x
Cc1nc(CN2CCN(CCOc3ccc(Cl)cc3)CC2)no1	x	x	-32	x	x	x
COc1ccccc1CC(=O)Nc1ccccc1O	n	n	n	n	n	n
Cc1ccc(NC(=O)C2CCCN(c3cnc4ccccc4n3)C2)c(C)c1 (stereo not drawn)	x	x	n	x	x	x
O=C1C(=Cc2cccn2-c2ccccc2)C(=O)c2ccccc21	n	28µM	n	u	u	n
CC(C)(C)c1ccc(C(=O)Nc2cccc([N+](=O)[O-])c2)cc1	n	n	n	n	44.7µM	n
O=C(COc1ccc(Cl)cc1)Nc1ncc([N+](=O)[O-])s1	n	n	n	n	16µM	n
O=c1[nH]c(=O)n(Cc2ccco2)c2c1C(C(F)(F)F)(C(F)(F)F)N=C(c1ccc(F)cc1)N2	n	n	n	n	13µM	n
NC(=O)N/N=C/c1sc(N2CCCCC2)nc1-c1cccs1	n	n	n	u	n	n
CN(C)C(=O)c1ccc(-c2ccc(Br)cc2)s1	x	x	n	x	x	x
COc1cc(C=C2C(=O)c3ccccc3C2=O)cc(OC)c1OC	n	25.1µM	n	n	n	n
CC1CC2C3CCC4=CC(=O)C=CC4(C)[C@@]3(Cl)C(O)CC2(C)C1(O)C(=O)CO (stereo partly drawn)	n	n	n	n	n	n
Cc1cccc(C(=O)Nc2c(N3CCCC3)c3ccccc3oc2=O)c1	x	x	n	x	x	x
O=C(Nc1ccc(CC(=O)N2CCOCC2)cc1)c1cc(Br)ccc1F	x	x	n	x	x	x
O=C(O)c1csc(-n2nc(-c3ccccc3)cc2C(F)(F)F)n1	n	n	-87.4	n	n	n
COc1cccc(CN2C(=O)C3(SCC(=O)N3c3ccc(F)cc3)c3ccccc32)c1 (stereo not drawn)	n	n	n	n	n	n
CC1CCN(CCNC(=O)C2CCN(CC(F)(F)F)CC2)CC1	x	x	n	x	x	x
Cc1ccc(NC(=O)Cn2c(-c3nonc3N)nc3ccccc32)cc1C	n	n	n	n	n	n
O=[N+]([O-])c1ccc(N=Nc2c(O)[nH]c3ccc(F)cc23)cc1	n	u	n	n	n	n
Cc1cc(NC(=O)CCC(=O)N(c2ccc(F)cc2)C(C(=O)NC2CCCC2)c2ccc(C)o2)no1 (stereo not drawn)	n	n	n	n	n	n
SMILES	mIDH1 inhibitor	Vif-A3F inh	LDHA block	Vif-APOBEC3G blk	PINK1 modulator	PTHR1 agonist
CC(C)C/C=C(/C#N)c1nc2ccccc2[nH]1	x	x	n	x	x	x
FC(F)Sc1ccc(NC(=S)NCc2ccccc2)cc1	n	n	n	n	14µM	n
O=C(Nc1cccc(Cl)c1Cl)c1ccc(-c2ccccc2)cc1	n	n	n	n	11µM	n
COc1cc(/C=C(/C#N)C(=O)Nc2cccc3ncccc23)cc(OC)c1OC	x	x	n	x	x	x
O=C1CC2(C(=O)N(CC3CCCCC3)c3ccccc32)c2cnn(-c3ccccc3)c2N1 (stereo not drawn)	x	x	n	x	x	x
O=C(O)c1cc(-c2ccccn2)nc2c(Cl)cccc12	x	x	n	x	x	x
CCCOc1ccc(C(=O)NC(=S)N2CCN(c3cc4c(cc3F)c(=O)c(C(=O)O)cn4CC)CC2)cc1	n	n	n	n	35µM	n
CCOC(=O)N1CCc2c(sc3c2C(=O)NC(c2ccc(N(C)C)cc2)N3)C1 (stereo not drawn)	n	11µM	n	u	n	n

Screening results as filed in PubChem BioAssay.
